In PubChem BioAssay AID1159580 (chemical genetic matrix, 2015):
Screen size: about 5,500 compounds; about 2,000 (36%) were called active. About 18% were inconclusive and are not listed. No stated cut-off is given here; in the data, active means normalized growth mostly below about 0.91 (no sharp cut-off); inconclusive means no clear call, values can overlap the other calls; inactive means mostly above about 0.92. The list shows a part of the results.

Test: chemical genetic growth profiling, strain panel (AID 1159580);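 further: tested at 20 µM; growth read once vehicle control cultures reached saturation at 30 °C; 1 = growth at the plate median or of vehicle wells; lower values mean less growth of the strain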
Details: S. cerevisiae deletion strains, growth OD

Measured: normalized growth

C[C@@H]1OC(O[C@H]2C(O[C@H]3CC[C@@]4(C)C(CC[C@]5(C)C4CC=C4C6CC(C)(C)CC[C@]6(C(=O)O)CC[C@]45C)[C@]3(C)CO)OC[C@H](O)[C@@H]2O)[C@H](O)[C@H](O)[C@H]1O (stereo not given in full)
active: locus YAL021C, strain ccr4, hits give low values 0.0607 | locus YAL026C, strain drs2, hits give low values 0.0592 | locus YAL030W, strain snc1, hits give low values 0.0552 | locus YBL061C, strain skt5, hits give low values 0.058 | locus YBR009C, strain hhf1, hits give low values 0.061 | locus YBR021W, strain FUR4, hits give low values 0.267 | locus YBR023C, strain chs3, hits give low values 0.0603 | locus YBR171W, strain sec66, hits give low values 0.0767 | locus YBR229C, strain ROT2, hits give low values 0.32 | locus YBR231C, strain swc5, hits give low values 0.0595 | locus YBR279W, strain paf1, hits give low values 0.0577 | locus YCL011C, strain gbp2, hits give low values 0.0544 | locus YCL016C, strain dcc1, hits give low values 0.0589 | locus YCL029C, strain bik1, hits give low values 0.0636 | locus YCL061C, strain MRC1, hits give low values 0.0604 | locus YCL069W, strain vba3, hits give low values 0.0603 | locus YCR088W, strain abp1, hits give low values 0.059 | locus YDL005C, strain med2, hits give low values 0.0706 | locus YDL035C, strain GPR1, hits give low values 0.483 | locus YDL040C, strain nat1, hits give low values 0.0557 | locus YDL074C, strain BRE1, hits give low values 0.269 | locus YDL101C, strain DUN1, hits give low values 0.44 | locus YDL185W, strain tfp1, hits give low values 0.0554 | locus YDL192W, strain arf1, hits give low values 0.0745 | locus YDR001C, strain nth1, hits give low values 0.0586 | locus YDR069C, strain doa4, hits give low values 0.0606 | locus YDR101C, strain arx1, hits give low values 0.0695 | locus YDR137W, strain rgp1, hits give low values 0.0801 | locus YDR159W, strain sac3, hits give low values 0.0844 | locus YDR162C, strain NBP2, hits give low values 0.299 | locus YDR195W, strain ref2 0.105 | locus YDR297W, strain sur2, hits give low values 0.0548 | locus YDR318W, strain mcm21, hits give low values 0.0705 | locus YDR334W, strain swr1, hits give low values 0.0629 | locus YDR335W, strain msn5, hits give low values 0.0601 | locus YDR388W, hits give low values 0.0545 | locus YDR392W, strain spt3, hits give low values 0.0915 | locus YDR502C, strain sam2, hits give low values 0.0793 | locus YEL003W, strain gim4, hits give low values 0.0528 | locus YEL037C, strain rad23, hits give low values 0.0576 | locus YEL061C, strain CIN8 (second series), hits give low values 0.0604 | locus YEL061C, strain CIN8, hits give low values 0.447 | locus YER015W, strain faa2, hits give low values 0.059 | locus YER016W, strain bim1, hits give low values 0.059 | locus YER110C, hits give low values 0.0996 | locus YER111C, strain swi4, hits give low values 0.0703 | locus YER155C, strain BEM2 (second series), hits give low values 0.0853 | locus YER155C, strain BEM2, hits give low values 0.124 | locus YER167W, strain BCK2, hits give low values 0.24 | locus YFR010W, strain ubp6, hits give low values 0.0632 | locus YGL078C, strain dbp3, hits give low values 0.056 | locus YGL086W, strain mad1, hits give low values 0.0905 | locus YGL167C, strain pmr1, hits give low values 0.0718 | locus YGL173C, strain kem1, hits give low values 0.0643 | locus YGL227W, strain vid30, hits give low values 0.0617 | locus YGL240W, strain doc1, hits give low values 0.0707 | locus YGL248W, strain PDE1, hits give low values 0.422 | locus YGL253W, strain hxk2, hits give low values 0.053 | locus YGR078C, strain PAC10, hits give low values 0.325 | locus YGR135W, strain pre9, hits give low values 0.136 | locus YGR252W, strain gcn5, hits give low values 0.157 | locus YHR013C, strain ard1, hits give low values 0.114 | locus YHR027C, strain rpn1, hits give low values 0.0611 | locus YHR030C, strain SLT2, hits give low values 0.103 | locus YHR079C, strain IRE1 (second series), hits give low values 0.0576 | locus YHR094C, strain hxt1, hits give low values 0.0605 | locus YHR129C, strain ARP1, hits give low values 0.202 | locus YHR142W, strain chs7, hits give low values 0.0688 | locus YHR200W, strain rpn10, hits give low values 0.0676 | locus YIL066C, strain RNR3, hits give low values 0.457 | locus YIL073C, strain SPO22, hits give low values 0.285 | locus YIL125W, strain kgd1, hits give low values 0.0561 | locus YIR030C, strain dcg1, hits give low values 0.0652 | locus YJL092W, strain hpr5, hits give low values 0.0579 | locus YJL095W, strain BCK1 (second series), hits give low values 0.0567 | locus YJL095W, strain BCK1, hits give low values 0.143 | locus YJL115W, strain asf1, hits give low values 0.069 | locus YJL129C, strain trk1, hits give low values 0.0793 | locus YJL134W, strain LCB3, hits give low values 0.187 | locus YJL154C, strain vps35, hits give low values 0.0589 | locus YJL164C, strain tpk1, hits give low values 0.0589 | locus YJL166W, strain qcr8, hits give low values 0.0599 | locus YJL168C, strain set2, hits give low values 0.0664 | locus YJL187C, strain SWE1 (second series), hits give low values 0.48 | locus YJL187C, strain SWE1, hits give low values 0.0554 | locus YJR043C, strain POL32, hits give low values 0.42 | locus YKL009W, strain mrt4, hits give low values 0.0928 | locus YKL068W, hits give low values 0.0555 | locus YKL085W, strain MDH1 (second series), hits give low values 0.0602 | locus YKL085W, strain MDH1, hits give low values 0.0602 | locus YKL160W, strain elf1, hits give low values 0.0617 | locus YKR001C, strain vps1, hits give low values 0.0888 | locus YKR026C, strain gcn3, hits give low values 0.0618 | locus YKR091W, strain srl3, hits give low values 0.0568 | locus YLL001W, strain dnm1, hits give low values 0.0585 | locus YLL026W, hits give low values 0.0562 | locus YLL041C, strain sdh2, hits give low values 0.0555 | locus YLR027C, strain aat2, hits give low values 0.0549 | locus YLR039C, strain RIC1, hits give low values 0.135 | locus YLR058C, strain SHM2, hits give low values 0.414 | locus YLR102C, strain apc9, hits give low values 0.0668 | locus YLR221C, strain rsa3, hits give low values 0.0578 | locus YLR258W, strain gsy2, hits give low values 0.0581 | locus YLR262C, strain YPT6 (second series), hits give low values 0.0763 | locus YLR262C, strain YPT6, hits give low values 0.153 | locus YLR268W, strain sec22, hits give low values 0.0705 | locus YLR320W, strain mms22, hits give low values 0.0834 | locus YLR330W, strain CHS5, hits give low values 0.213 | locus YLR342W, strain FKS1 (second series), hits give low values 0.286 | locus YLR342W, strain FKS1, hits give low values 0.0611 | locus YLR357W, strain rsc2, hits give low values 0.11 | locus YLR370C, strain arc18, hits give low values 0.0593 | locus YLR371W, strain rom2, hits give low values 0.0622 | locus YLR384C, strain iki3, hits give low values 0.0588 | locus YLR418C, strain cdc73, hits give low values 0.114 | locus YML016C, strain PPZ1, hits give low values 0.214 | locus YML032C, strain rad52, hits give low values 0.0701 | locus YML120C, strain ndi1, hits give low values 0.0572 | locus YML124C, strain tub3, hits give low values 0.0681 | locus YMR058W, strain fet3, hits give low values 0.0577 | locus YMR078C, strain ctf18, hits give low values 0.0754 | locus YMR125W, strain sto1, hits give low values 0.0713 | locus YMR129W, hits give low values 0.0556 | locus YMR205C, strain PFK2, hits give low values 0.0864 | locus YMR223W, strain ubp8, hits give low values 0.0761 | locus YMR231W, strain pep5, hits give low values 0.0636 | locus YMR263W, strain SAP30, hits give low values 0.185 | locus YMR307W, strain GAS1, hits give low values 0.117 | locus YNL067W, strain RPL9B, hits give low values 0.471 | locus YNL071W, strain lat1, hits give low values 0.0594 | locus YNL128W, strain TEP1, hits give low values 0.401 | locus YNL209W, strain ssb2, hits give low values 0.0578 | locus YNL233W, strain BNI4, hits give low values 0.167 | locus YNL248C, strain rpa49, hits give low values 0.0674 | locus YNL250W, strain rad50, hits give low values 0.0622 | locus YNL271C, strain bni1, hits give low values 0.058 | locus YNL298W, strain CLA4, hits give low values 0.0574 | locus YNL307C, strain MCK1, hits give low values 0.0651 | locus YNL322C, strain KRE1 (second series), hits give low values 0.0635 | locus YNR049C, strain mso1, hits give low values 0.0575 | locus YNR052C, strain pop2, hits give low values 0.0612 | locus YOL147C, strain pex11, hits give low values 0.0641 | locus YOR001W, strain rrp6, hits give low values 0.0642 | locus YOR061W, strain CKA2, hits give low values 0.723 | locus YOR069W, strain VPS5, hits give low values 0.193 | locus YOR070C, strain gyp1, hits give low values 0.0577 | locus YOR080W, strain dia2, hits give low values 0.0631 | locus YOR083W, strain WHI5, hits give low values 0.0595 | locus YOR106W, strain vam3, hits give low values 0.0596 | locus YOR136W, strain idh2, hits give low values 0.0808 | locus YOR144C, strain elg1, hits give low values 0.0575 | locus YOR184W, strain ser1, hits give low values 0.0762 | locus YOR265W, strain rbl2, hits give low values 0.0556 | locus YOR270C, strain vph1, hits give low values 0.0934 | locus YOR290C, strain snf2, hits give low values 0.0761 | locus YOR316C, strain cot1, hits give low values 0.0649 | locus YPL051W, strain arl3, hits give low values 0.0588 | locus YPL078C, strain atp4, hits give low values 0.0628 | locus YPL106C, strain sse1, hits give low values 0.0896 | locus YPL240C, strain hsp82, hits give low values 0.0548 | locus YPR119W, strain clb2, hits give low values 0.0662 | locus YPR141C, strain kar3, hits give low values 0.0612 | locus YPR163C, strain tif3, hits give low values 0.0699 | locus YPR167C, strain met16, hits give low values 0.0649 | strain wtn01, hits give low values 0.0783
